# Source: PubChem BioAssay (Tox21)
# “And” between values parts separate entries of the source, which are not always exact repeats. Equal values may be shown once. Inconclusive results are not listed. Where a call stands in place of a potency, no number is given. Some structures have more than one record in an assay (separate samples or runs), and their calls can disagree. The source made the active and inactive calls. Unless noted, calls follow the shape of the full dose curve.
# What was measured:
# [1] = Nuclear factor erythroid 2-related factor 2/antioxidant responsive element (Nrf2/ARE) small molecule agonists: qHTS cell viability counter screen in human keratinocytes (AID 1919968; active = well fitted curve in the direction sought with a large enough effect in the repeat runs; an effect the other way counts as inactive or inconclusive; also: nearly all actives have a fitted effect of over 55% in size; also: potency is read from the fitted curve at half-maximal effect)
# Method in brief: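 KeratinoSens cells (HaCaT keratinocytes stably carrying an ARE-luciferase reporter) were seeded at 1,500 cells/well and rested 5 h at 37 C/5% CO2. They were then exposed to compounds in DMSO for 23 h. Viability was read by CellTiter-Fluor fluorescence after 1 h.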
# [2] = Nuclear factor erythroid 2-related factor 2/antioxidant responsive element (Nrf2/ARE) small molecule agonists: luciferase reporter gene qHTS assay in human keratinocytes (AID 1919969); also: nearly all actives have a fitted effect of over 35% in size; also: potency is read from the fitted curve at half-maximal effect
# [3] = target: Gonadotropin-releasing hormone receptor (Homo sapiens) (UniProt P30968); test: Human gonadotropin-releasing hormone receptor (GnRHR) small molecule agonists, calcium flux assay in GnRHR-HEK293 cells (AID 1920063); also: nearly all actives have a fitted effect of over 35% in size; also: potency is read from the fitted curve at half-maximal effect
# Gonadotropin-releasing hormone receptor (Homo sapiens), sequence (P30968 whole entry, looked up): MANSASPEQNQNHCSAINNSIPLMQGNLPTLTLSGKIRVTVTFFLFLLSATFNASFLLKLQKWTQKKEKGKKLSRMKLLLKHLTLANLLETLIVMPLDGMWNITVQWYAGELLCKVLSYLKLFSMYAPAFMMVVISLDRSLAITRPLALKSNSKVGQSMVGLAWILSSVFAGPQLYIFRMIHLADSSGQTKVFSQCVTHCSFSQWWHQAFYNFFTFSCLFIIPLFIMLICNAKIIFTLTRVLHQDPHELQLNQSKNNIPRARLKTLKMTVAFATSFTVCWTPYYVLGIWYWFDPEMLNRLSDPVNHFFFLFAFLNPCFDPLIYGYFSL
# Method in brief: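 HEK293 cells stably expressing human GnRHR were plated 18 h at 37 °C, loaded with calcium dye 1 h at 37 °C, then given compound in agonist mode; fluorescence (Ex/Em 480/540) read kinetically for 3 min at 1 s intervals.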
# [4] = target: KiSS-1 receptor (Homo sapiens) (UniProt Q969F8); test: Human kisspeptin (KISS1R) small molecule agonists, calcium flux assay in KISS1R-HEK293 cells (AID 1920064; active = well fitted curve in the direction sought with a large enough effect in the repeat runs; an effect the other way counts as inactive or inconclusive; also: potency is read from the fitted curve at half-maximal effect)
# KiSS-1 receptor (Homo sapiens), sequence (Q969F8 whole entry, looked up): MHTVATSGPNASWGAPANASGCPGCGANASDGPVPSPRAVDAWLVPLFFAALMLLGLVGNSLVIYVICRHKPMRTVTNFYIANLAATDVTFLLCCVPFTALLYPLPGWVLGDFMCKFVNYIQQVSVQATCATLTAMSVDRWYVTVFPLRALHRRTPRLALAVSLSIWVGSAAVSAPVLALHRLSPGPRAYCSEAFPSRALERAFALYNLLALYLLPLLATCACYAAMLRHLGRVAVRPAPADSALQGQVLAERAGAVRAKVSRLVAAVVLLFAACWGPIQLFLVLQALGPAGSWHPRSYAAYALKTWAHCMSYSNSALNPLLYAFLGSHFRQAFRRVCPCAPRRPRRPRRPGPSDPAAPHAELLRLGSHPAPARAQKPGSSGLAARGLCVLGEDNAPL
# Method in brief: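 HEK293 cells stably expressing human KISS1R were plated 18 h at 37 °C, loaded with calcium dye for 1 h at 37 °C, then given compound by pin tool. Fluorescence (Ex/Em 480/540) was read kinetically for 3 min.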
# [5] = G protein-coupled receptor (GPCR) small molecule agonists, calcium flux assay: HEK293 wild type cell line counter screen (AID 1920065); also: potency is read from the fitted curve at half-maximal effect
# Method in brief: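 Cells were plated and cultured 18 h at 37 C/5% CO2, then loaded with calcium dye for 1 h at 37 C. Compounds in DMSO were pin-transferred in agonist mode, and fluorescence (Ex/Em 480/540) was read kinetically for 3 min at 1 s intervals.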
# [6] = p53 small molecule agonists, cell-based qHTS assay with human liver microsomes (AID 1963577);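 also: p53 response element beta-lactamase reporter cells with liver microsomes plus NADPH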
# Method in brief: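 Metabolically competent format: test substances, human liver microsomes and NADPH (both 0.5 mg/mL final) incubated with p53RE-bla cells 16 h at 37 C. Beta-lactamase reporter signal then quantified by fluorescence.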
# [7] = p53 small molecule agonists, cell-based qHTS assay with rat liver microsomes (AID 1963578)
# Method in brief: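 Each plate received p53RE-bla cells, then compound, then rat liver microsomes and NADPH (both 0.5 mg/mL final). Plates were held 16 h at 37 C, and beta-lactamase activity was detected with LiveBLAzer over 2 h.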
# [8] = p53 small molecule agonists, cell-based qHTS assay with human liver microsomes: qHTS cell viability counter screen (AID 1963579); also: nearly all actives have a fitted effect of over 45% in size; also: potency is read from the fitted curve at half-maximal effect
# Method in brief: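 Tox21 library compounds, delivered from DMSO stocks, were tested on p53RE-bla cells together with 0.5 mg/mL human liver microsomes and 0.5 mg/mL NADPH (final) over 16 h at 37 C; CellTiter-Glo luminescence served as the cytotoxicity measure.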
# [9] = p53 small molecule agonists, cell-based qHTS assay with rat liver microsomes: qHTS cell viability counter screen (AID 1963580); also: nearly all actives have a fitted effect of over 45% in size; also: potency is read from the fitted curve at half-maximal effect
# Method in brief: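 HCT-116 p53RE-bla, 4,000 cells/well, 5 h pre-incubation; cpd + rat liver microsomes 0.5 mg/mL + NADPH 0.5 mg/mL (final); 16 h, 37 C; CellTiter-Glo, 30 min RT; luminescence.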
# [10] = p53 small molecule agonists, cell-based qHTS assay: qHTS cell viability counter screen (AID 1963581); also: nearly all actives have a fitted effect of over 45% in size; also: potency is read from the fitted curve at half-maximal effect
# Method in brief: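 p53RE-bla HCT-116 cells were exposed to compounds for 16 h at 37 C; after the beta-lactamase FRET read in the same wells, CellTiter-Glo was added and luminescence (intracellular ATP) read after 30 min at room temperature.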
# [11] = p53 small molecule agonists, cell-based qHTS assay (AID 1963582; active = well fitted activation curve with a large enough effect in the signal ratio in the repeat runs, not every such curve was filed as active; the % refers to the signal ratio)
# Method in brief: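 p53RE-bla beta-lactamase reporter cells rested 5 h at 37 C/5% CO2, then received compounds in DMSO by pin transfer and were incubated 16 h at 37 C. LiveBLAzer B/G FRET substrate was loaded for 2 h at room temperature before fluorescence reading.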
# [12] = target: Beta-2 adrenergic receptor (Homo sapiens) (UniProt P07550); test: Adrenergic beta2 receptor (ADRB2) small molecule antagonists, cell-based qHTS assay (AID 1963592); also: nearly all actives have a fitted effect of over 50% in size; also: potency is read from the fitted curve at half-maximal effect
# Beta-2 adrenergic receptor (Homo sapiens), sequence (P07550 whole entry, looked up): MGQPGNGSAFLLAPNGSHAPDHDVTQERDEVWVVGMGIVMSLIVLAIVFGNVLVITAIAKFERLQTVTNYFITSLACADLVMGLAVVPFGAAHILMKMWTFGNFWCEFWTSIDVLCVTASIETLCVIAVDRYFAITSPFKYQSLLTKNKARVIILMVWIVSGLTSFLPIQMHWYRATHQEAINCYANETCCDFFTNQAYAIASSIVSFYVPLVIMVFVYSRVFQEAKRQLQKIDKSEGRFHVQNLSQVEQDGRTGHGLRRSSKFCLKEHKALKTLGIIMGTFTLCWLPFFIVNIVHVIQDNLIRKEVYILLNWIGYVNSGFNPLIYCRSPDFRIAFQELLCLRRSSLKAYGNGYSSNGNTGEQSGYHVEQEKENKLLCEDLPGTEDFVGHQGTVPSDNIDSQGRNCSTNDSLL
# Method in brief: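 Cells (CHO, stable ADRB2 overexpression) incubated 18-20hr at 37C; compounds added from DMSO; agonist mix (1nM isoproterenol, 100uM IBMX, 25uM Ro-20-1724) added; 0.5hr RT; d2-cAMP and anti-cAMP-cryptate added; 1hr RT; 665/615 nm read.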
# [13] = target: D(2) dopamine receptor (Homo sapiens) (UniProt P14416); test: Dopamine D2 receptor (DRD2) small molecule agonists, cell-based qHTS assay (AID 1963594); also: nearly all actives have a fitted effect of over 35% in size
# D(2) dopamine receptor (Homo sapiens), sequence (P14416 whole entry, looked up): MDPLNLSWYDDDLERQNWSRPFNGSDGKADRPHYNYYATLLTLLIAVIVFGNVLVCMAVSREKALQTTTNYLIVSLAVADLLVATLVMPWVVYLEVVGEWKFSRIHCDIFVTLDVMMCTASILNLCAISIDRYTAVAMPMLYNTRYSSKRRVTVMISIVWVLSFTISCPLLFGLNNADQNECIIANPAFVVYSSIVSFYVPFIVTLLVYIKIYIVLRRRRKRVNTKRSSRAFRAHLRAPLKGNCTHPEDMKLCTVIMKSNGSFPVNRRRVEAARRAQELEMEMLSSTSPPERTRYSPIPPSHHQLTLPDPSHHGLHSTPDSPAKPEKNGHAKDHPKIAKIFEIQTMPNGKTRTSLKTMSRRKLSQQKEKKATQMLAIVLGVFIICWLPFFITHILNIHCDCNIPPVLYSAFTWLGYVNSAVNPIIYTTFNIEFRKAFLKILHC
# Method in brief: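 cAMP accumulation in DRD2-HEK293 cells measured by HTRF after 1 h detection; compounds added 10 min before NKH477 (200nM […]) forskolin-analogue stimulation, 30 min at room temperature, with Ro20-1724 present at 0.1 mM final.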
# [14] = target: D(2) dopamine receptor (Homo sapiens) (UniProt P14416); test: Dopamine D2 receptor (DRD2) small molecule antagonists, cell-based qHTS assay (AID 1963595; active = well fitted inhibition curve with a large enough effect in the signal ratio in the repeat runs, with a control signal flat; the % refers to the signal ratio; also: potency is read from the fitted curve at half-maximal effect)
# Method in brief: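 Human DRD2 antagonist qHTS measuring cAMP by HTRF. The cells are exposed to compound for 10 min, then to NKH477 (200 nM) and quinpirole (12 nM) for 30 min at RT, with Ro20-1724 (0.1 mM) present throughout.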
# [15] = target: 5-hydroxytryptamine receptor 2A (Homo sapiens) (UniProt P28223); test: 5-hydroxytryptamine receptor 2A (HTR2A) small molecule antagonists, cell-based qHTS assay (AID 1963586); also: nearly all actives have a fitted effect of over 45% in size; also: potency is read from the fitted curve at half-maximal effect
# 5-hydroxytryptamine receptor 2A (Homo sapiens), sequence (P28223 whole entry, looked up): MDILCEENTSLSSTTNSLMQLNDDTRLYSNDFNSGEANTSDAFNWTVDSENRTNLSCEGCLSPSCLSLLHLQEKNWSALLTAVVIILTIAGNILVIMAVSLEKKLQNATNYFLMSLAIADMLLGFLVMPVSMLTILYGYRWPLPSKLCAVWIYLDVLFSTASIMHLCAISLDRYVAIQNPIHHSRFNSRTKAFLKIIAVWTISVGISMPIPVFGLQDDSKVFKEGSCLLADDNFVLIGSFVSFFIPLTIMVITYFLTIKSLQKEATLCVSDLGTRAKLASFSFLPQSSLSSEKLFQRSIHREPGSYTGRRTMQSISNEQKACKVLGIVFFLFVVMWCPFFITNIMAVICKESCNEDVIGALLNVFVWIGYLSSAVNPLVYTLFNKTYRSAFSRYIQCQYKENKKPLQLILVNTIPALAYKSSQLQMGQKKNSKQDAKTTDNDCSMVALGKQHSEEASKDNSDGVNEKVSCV
# Method in brief: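 Antagonist-mode intracellular calcium assay: DOI (4 nM) added after 5 min compound pre-incubation at room temperature to dye-loaded HTR2A-CHO cells. Fluorescence followed for 3 min, sampled every second.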
# [16] = target: 5-hydroxytryptamine receptor 2A (Homo sapiens) (UniProt P28223); test: 5-hydroxytryptamine receptor 2A (HTR2A) small molecule agonists, cell-based qHTS assay (AID 1963587); also: nearly all actives have a fitted effect of over 30% in size; also: potency is read from the fitted curve at half-maximal effect
# Method in brief: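 Kinetic calcium-flux fluorescence (2 min, 1 sec intervals) after compound addition in agonist mode. HTR2A-CHO cells were cultured 18 h, then dye-loaded 1 h at 37 C.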
# [17] = target: Muscarinic acetylcholine receptor M1 (Homo sapiens) (UniProt P11229); test: Cholinergic receptor muscarinic 1 (CHRM1) small molecule antagonists, cell-based qHTS assay (AID 1963588); also: nearly all actives have a fitted effect of over 40% in size; also: potency is read from the fitted curve at half-maximal effect
# Muscarinic acetylcholine receptor M1 (Homo sapiens), sequence (P11229 whole entry, looked up): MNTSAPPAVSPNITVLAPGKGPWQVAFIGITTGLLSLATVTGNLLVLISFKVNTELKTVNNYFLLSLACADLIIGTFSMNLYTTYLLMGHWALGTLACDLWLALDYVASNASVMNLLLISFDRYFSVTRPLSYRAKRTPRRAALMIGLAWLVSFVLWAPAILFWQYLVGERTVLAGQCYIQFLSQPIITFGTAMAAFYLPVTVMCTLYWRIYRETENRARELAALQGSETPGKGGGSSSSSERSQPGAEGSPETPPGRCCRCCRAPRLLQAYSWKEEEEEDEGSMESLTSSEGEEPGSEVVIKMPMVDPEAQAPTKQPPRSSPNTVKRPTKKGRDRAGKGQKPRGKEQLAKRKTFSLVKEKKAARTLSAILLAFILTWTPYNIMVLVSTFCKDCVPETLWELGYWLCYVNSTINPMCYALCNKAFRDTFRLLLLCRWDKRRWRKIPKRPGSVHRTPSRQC
# Method in brief: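 CHRM1-CHO calcium-flux assay, antagonist mode. Cells were seeded 18 h, dye-loaded 1 h at 37 C and given compound for 5 min at RT, then acetylcholine was added at 50nM. FDSS fluorescence was read 3 min; 15 concentrations, three runs.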
# [18] = target: Muscarinic acetylcholine receptor M1 (Homo sapiens) (UniProt P11229); test: Cholinergic receptor muscarinic 1 (CHRM1) small molecule agonists, cell-based qHTS assay (AID 1963589); also: nearly all actives have a fitted effect of over 35% in size; also: potency is read from the fitted curve at half-maximal effect
# Method in brief: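 CHO cells stably expressing human CHRM1, seeded 18 h at 37 C/5% CO2, dye-loaded 1 h at 37 C, then given compound in agonist mode; intracellular calcium fluorescence read kinetically at 1 s intervals. Fifteen concentrations, three independent runs.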
# [19] = cAMP Responsive Elements (CRE) small molecule agonists, cell-based qHTS assay (AID 1963590)
# Method in brief: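 CRE-bla HEK 293T cells in DMEM with 10% dialyzed FBS, NEAA, pyruvate and 25 mM HEPES were plated 18 h at 37 C/5% CO2, then exposed to compounds in DMSO for 3 h before LiveBLAzer B/G FRET substrate addition.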
# [20] = cAMP Responsive Elements (CRE) small molecule antagonists, cell-based qHTS assay (AID 1963591; active = well fitted inhibition curve with a large enough effect in the signal ratio in the repeat runs, not every such curve was filed as active; the % refers to the signal ratio)
# Method in brief: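 CRE-bla HEK293T cells were plated 18 h at 37 °C/5% CO2, pinned with compound in DMSO, then stimulated with NKH477 at 0.25 uM final for 3 h. LiveBLAzer B/G FRET substrate was added and plates incubated 2 h at room temperature.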
SMILES,Potency [1],Potency [2],Potency [3],Potency [4],Potency [5],Potency [6],Potency [7],Potency [8],Potency [9],Potency [10],Potency [11],Potency [12],Potency [13],Potency [14],Potency [15],Potency [16],Potency [17],Potency [18],Potency [19],Potency [20]
C[C@]12CC[C@H]3[C@@H](CCC4=CC(=O)CC[C@@H]43)[C@@H]1CC[C@@H]2O,inactive,inactive,inactive,inactive,inactive,inactive,inactive,inactive,inactive,inactive,inactive,inactive,inactive,inactive,–,–,–,–,–,–
CN(C)[C@@H]1C(=O)C(C(N)=O)=C(O)[C@@]2(O)C(=O)C3=C(O)c4c(O)cccc4[C@@](C)(O)[C@H]3C[C@@H]12,inactive,inactive,inactive,inactive,inactive,inactive,inactive,inactive,inactive,inactive,–,inactive,inactive,inactive,inactive,inactive,inactive,inactive,inactive,inactive
C=CC(N)=O,inactive,inactive,inactive,inactive,inactive,inactive,inactive,inactive,inactive,inactive,inactive,inactive,inactive,inactive,–,–,–,–,inactive,inactive
C[Si](Cn1cncn1)(c1ccc(F)cc1)c1ccc(F)cc1,inactive,inactive,inactive,inactive,inactive,inactive,inactive,inactive,inactive,inactive,–,inactive,–,inactive,inactive,inactive,42.1 µM (active),inactive,–,inactive
Cc1ccccc1[N+](=O)[O-],inactive,inactive,inactive,inactive,inactive,inactive,inactive,inactive,inactive,inactive,–,inactive,inactive,inactive,inactive,inactive,inactive,inactive,inactive,inactive
C=CCOC(Cn1ccnc1)c1ccc(Cl)cc1Cl (stereo not drawn),43.3 µM (active) and 18.8 µM (active),15.4 µM (active) and 24.3 µM (active) and 8.41 µM (active),inactive,inactive,inactive,inactive,inactive,inactive,inactive,inactive,inactive,inactive,inactive,inactive,–,–,5.96 µM (active) and 18.8 µM (active),inactive,inactive,inactive
Clc1ccc(C(c2ccccc2Cl)C(Cl)(Cl)Cl)cc1 (stereo not drawn),43.5 µM (active),inactive,inactive,inactive,inactive,inactive,inactive,inactive,inactive,inactive,–,inactive,inactive,inactive,inactive,inactive,inactive,inactive,–,inactive
COc1cc(OC)nc(Oc2cccc(Oc3nc(OC)cc(OC)n3)c2C(=O)O)n1,inactive,inactive,inactive,inactive,inactive,inactive,inactive,inactive,inactive,inactive,–,inactive,inactive,inactive,inactive,inactive,inactive,inactive,inactive,inactive
CCCCCCCCCCCCCC[P+](CCCCCC)(CCCCCC)CCCCCC,7.73 µM (active) and 19.5 µM (active) and inactive,inactive,inactive,inactive,inactive,inactive,inactive,14.5 µM (active) and 20.6 µM (active) and inactive,16.3 µM (active) and 20.6 µM (active) and inactive,7.29 µM (active) and 18.4 µM (active),–,inactive,inactive,12.2 µM (active) and 21.9 µM (active) and inactive,inactive,inactive,inactive,inactive,–,–
CCC[CH2][Sn]([Cl])([CH2]CCC)[CH2]CCC,244 nM (active) and 486 nM (active),244 nM (active) and 486 nM (active),7.78 µM (active) and 38.9 µM (active),43.6 µM (active),34.7 µM (active),inactive,inactive,6.48 µM (active) and 5.76 µM (active),4.09 µM (active) and 4.08 µM (active),1.29 µM (active) and inactive,–,1.09 µM (active) and 1.37 µM (active),–,–,18.8 µM (active),11 µM (active) and 34.7 µM (active),16.8 µM (active),21.9 µM (active) and 38.9 µM (active),–,–
O=S(=O)(c1ccc(O)cc1)c1ccc(O)cc1,inactive,inactive,inactive,inactive,inactive,inactive,inactive,inactive,inactive,inactive,inactive,–,inactive,inactive,–,inactive,inactive,inactive,inactive,inactive
CCCCOC(=O)COC(=O)c1ccccc1C(=O)OCCCC,inactive,inactive,inactive,inactive,inactive,inactive,inactive,inactive,inactive,inactive,inactive,inactive,inactive,inactive,–,inactive,inactive,–,inactive,inactive
